The values that follow come from PubChem BioAssay.

The test system of test [1] is Human papillomavirus type 1a protein E7 (residues 44-93). Put plainly: HPV1a E7 fragment binders on microarrays, primary screen, biochemical, small-molecule microarray, residues 44-93, 635 nm fluorescence (AID 1108).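 Further: E7 fragment applied at 1 µg/mL in TBST for 1 h at 4 C; score combines spot fluorescence with its signal to noise ratio.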 The settings on record: small-molecule microarray binding, fluorescence 635 nm; higher = more signal.
Test [2] is described as follows: modulators of HCV replicon luciferase signal, primary screen, HCV replication inhibitor project, Huh7 cells, luciferase reporter (AID 1109).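 Further: huh7 hepatoma cells harbouring a luciferase neomycin HCV replicon reporter; luciferase luminescence as measure of HCV replicon replication; test concentration not given here.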 The settings on record: 48 h, higher = more signal. On the technique in general: In antiviral work, replicon cells carry a viral genome segment that copies itself.
In test [3] the target is Left-right determination factor 2 (Homo sapiens) (UniProt O00292). As to the kind of experiment: LEFTY2 binders on small-molecule microarrays, primary screen, biochemical, small-molecule microarray, 635 nm fluorescence scan (AID 1110). The conditions noted are these: LEFTY2 binding, higher = more signal.
Chain of Left-right determination factor 2 (Homo sapiens) (O00292 whole entry, looked up): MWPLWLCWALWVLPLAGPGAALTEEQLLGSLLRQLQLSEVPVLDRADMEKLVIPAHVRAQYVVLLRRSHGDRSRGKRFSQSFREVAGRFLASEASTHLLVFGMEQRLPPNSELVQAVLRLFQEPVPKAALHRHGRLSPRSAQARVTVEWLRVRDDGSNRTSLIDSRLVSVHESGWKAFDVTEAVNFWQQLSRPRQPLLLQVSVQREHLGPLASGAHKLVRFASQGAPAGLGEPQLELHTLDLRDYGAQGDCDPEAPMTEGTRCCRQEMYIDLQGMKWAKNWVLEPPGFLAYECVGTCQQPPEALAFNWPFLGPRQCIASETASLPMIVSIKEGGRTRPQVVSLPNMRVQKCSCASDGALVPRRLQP
Test [4] deals with Calmodulin-1 (Homo sapiens) (UniProt P0DP23). Put plainly: CALM1 binders on microarrays, EGTA buffer, profiling panel, biochemical, small-molecule microarray, Cy5-labelled CALM1 (AID 1111).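 Further: labelled calmodulin applied in Tris saline Tween buffer holding calcium plus EGTA and DTT.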 The conditions noted are these: Cy5-CALM1 binding fluorescence, higher = more signal.
Test [5] shares this target. Put plainly: calcium-bound CALM1 binders on microarrays, profiling panel, artefact control for SMM control-protein annotation, biochemical, small-molecule microarray, Cy5-labelled CALM1, plus calcium (AID 1112).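 Further: score merges spot fluorescence with signal to noise from triplicate slides.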 The settings on record: Cy5-CALM1 binding fluorescence, higher = more signal.
Test [6] is described as follows: small-molecule microarray binders of probe aWnt5a, primary screen, biochemical, biotinylated probe, 635/667 nm fluorescence (AID 1113).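 Further: score merges 667 nm fluorescence intensity with signal-to-noise per printed feature.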 The conditions noted are these: higher = more signal.
A short description of test [7]: small-molecule microarray binders of probe aShh, primary screen, biochemical, biotinylated probe, 635/667 nm fluorescence (AID 1114).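 Further: probe is biotin-labelled aShh protein from a stem cell growth factor screen; measures binding of labelled protein to compounds printed on the slide; score merges feature fluorescence at 667 nm with signal-to-noise.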 The settings on record: higher = more signal.
Test [8] can be described thus: small-molecule microarray binders of probe aNog, primary screen, biochemical, biotinylated probe, 635/667 nm fluorescence (AID 1115).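 Further: probe is biotinylated aNog protein used at 0.15 µg/mL for 1 h at 4 C; z-score combines 667 nm fluorescence of each spot with its signal to noise.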 The conditions noted are these: higher = more signal.
For test [9], the target named is Torsin-1A-interacting protein 1 (Homo sapiens) (UniProt Q5JTV8). Put plainly: LAP1 binders from COS7 cell lysate, primary screen, small-molecule microarray, 635/667 nm fluorescence (AID 1116). The settings on record: COS7-hLAP1 lysate binding, 635 nm fluorescence, higher = more signal.
Chain of Torsin-1A-interacting protein 1 (Homo sapiens) (Q5JTV8 whole entry, looked up): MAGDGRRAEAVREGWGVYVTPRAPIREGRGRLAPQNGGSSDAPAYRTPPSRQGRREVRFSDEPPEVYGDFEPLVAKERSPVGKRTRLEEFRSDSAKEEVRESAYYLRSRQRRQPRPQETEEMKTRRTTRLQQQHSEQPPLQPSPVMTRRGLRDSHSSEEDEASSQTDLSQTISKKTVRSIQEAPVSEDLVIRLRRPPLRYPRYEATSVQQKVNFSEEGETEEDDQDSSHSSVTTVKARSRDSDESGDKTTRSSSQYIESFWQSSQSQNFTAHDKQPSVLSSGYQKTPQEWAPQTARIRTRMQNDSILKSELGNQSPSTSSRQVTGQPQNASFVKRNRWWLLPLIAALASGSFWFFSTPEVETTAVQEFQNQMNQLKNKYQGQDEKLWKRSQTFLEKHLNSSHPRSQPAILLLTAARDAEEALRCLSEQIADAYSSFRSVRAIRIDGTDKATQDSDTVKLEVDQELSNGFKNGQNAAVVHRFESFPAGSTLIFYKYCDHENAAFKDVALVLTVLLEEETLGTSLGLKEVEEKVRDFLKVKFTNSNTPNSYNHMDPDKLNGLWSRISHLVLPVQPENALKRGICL
For test [10], the target named is Alpha-bungarotoxin (Bungarus multicinctus) (UniProt P60615). Put plainly: alpha-bungarotoxin binders on microarray, profiling panel, artefact control for SMM control protein annotation, biochemical, small-molecule microarray, Alexa647 label, 635/667 nm fluorescence (AID 1117). The settings on record: alpha-BTX-A647 binding fluorescence, higher = more signal.
Chain of Alpha-bungarotoxin (Bungarus multicinctus) (P60615 whole entry, looked up): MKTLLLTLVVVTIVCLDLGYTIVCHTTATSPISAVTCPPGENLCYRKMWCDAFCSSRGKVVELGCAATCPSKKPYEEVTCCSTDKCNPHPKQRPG
The target of test [11] is Albumin (Bos taurus) (UniProt P02769). As to the kind of experiment: bovine serum albumin binders on microarray, profiling panel, artefact control for SMM control protein annotation, biochemical, small-molecule microarray, Alexa647 label, 635/667 nm fluorescence (AID 1118).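 Further: score merges 667 nm emission intensity and signal-to-noise per printed compound spot.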 The settings on record: BSA-A647 binding, fluorescence 635 nm, higher = more signal.
Chain of Albumin (Bos taurus) (P02769 whole entry, looked up): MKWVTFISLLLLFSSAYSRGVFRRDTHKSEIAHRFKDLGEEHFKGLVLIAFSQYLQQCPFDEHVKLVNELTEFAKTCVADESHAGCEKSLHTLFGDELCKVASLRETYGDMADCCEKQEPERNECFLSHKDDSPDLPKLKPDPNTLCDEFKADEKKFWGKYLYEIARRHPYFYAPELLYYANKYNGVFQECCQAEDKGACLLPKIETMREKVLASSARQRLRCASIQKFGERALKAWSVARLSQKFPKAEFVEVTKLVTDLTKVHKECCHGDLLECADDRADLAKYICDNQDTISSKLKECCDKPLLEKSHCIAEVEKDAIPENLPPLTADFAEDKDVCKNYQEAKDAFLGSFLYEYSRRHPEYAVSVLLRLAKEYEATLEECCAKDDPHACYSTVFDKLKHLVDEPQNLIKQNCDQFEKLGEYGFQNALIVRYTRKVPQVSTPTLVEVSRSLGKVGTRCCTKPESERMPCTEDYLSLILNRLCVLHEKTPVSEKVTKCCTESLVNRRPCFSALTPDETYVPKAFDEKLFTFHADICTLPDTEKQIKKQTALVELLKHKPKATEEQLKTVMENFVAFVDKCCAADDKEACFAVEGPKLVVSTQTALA
Test [12] can be described thus: small-molecule microarray binders of probe aXIP, primary screen, biochemical, NeuroSMM set, 635/667 nm fluorescence (AID 1119).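 Further: probe is the protein aXip251-270 applied at 1 µg/mL to compound-printed slides; binding of probe to printed compounds measured as 667 nm fluorescence plus signal to noise.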 The conditions noted are these: higher = more signal, called active from +8 up or from −8 down.
The nature of test [13]: small-molecule binders of probe aNOTCH3, primary screen, biochemical, small-molecule microarray, 635/667 nm fluorescence (AID 1120).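 Further: probe is a biotin-tagged antibody raised against NOTCH3 rather than NOTCH3 protein; score merges spot fluorescence near 667 nm with spot signal to noise.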 The conditions noted are these: higher = more signal.
Test [14] can be described thus: small-molecule binders of probe aNOTCH2, primary screen, biochemical, small-molecule microarray, 635/667 nm fluorescence (AID 1121).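 Further: score merges feature fluorescence read at 667 nm with its signal to noise.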 The conditions noted are these: higher = more signal.
The target of test [15] is Carbonic anhydrase 2 (Homo sapiens) (UniProt P00918). As to the kind of experiment: CAII small-molecule binders, profiling panel, biochemical, small-molecule microarray, Alexa647-labelled CAII (AID 1122). The settings on record: CAII-A647 binding fluorescence, higher = more signal.
The nature of test [16]: COS7 lysate on small-molecule microarray, probe aHis, 635 nm (AID 1123).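 Further: z-score combines 667nm fluorescence intensity with signal-to-noise per printed compound spot.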 The settings on record: COS7 cell lysate, fluorescence, higher = more signal.
Test [17] in a line: compound binding in COS7 lysate, probe aLAP1, primary screen, cell lysate, small-molecule microarray (AID 1124).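 Further: lysate comes from COS7 cells expressing LAP1 and is applied at 0.3 µg/mL; score merges spot fluorescence near 667 nm with signal-to-noise over triplicate slides.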 The conditions noted are these: probe aLAP1, fluorescence, higher = more signal.
Test [18] has as its system Sam68 (KHDRBS1). As to the kind of experiment: Sam68 small-molecule binders, primary screen, biochemical, small-molecule microarray, 635 nm fluorescence (AID 1125).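 Further: score merges 667 nm channel intensity with signal to noise over triplicate slides.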 The settings on record: small-molecule microarray binding, higher = more signal.
Test [19] deals with Chordin-like protein 2 (CHRDL2). As to the kind of experiment: CHRDL2 small-molecule binders, primary screen, biochemical, small-molecule microarray, 635 nm fluorescence (AID 1126).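 Further: printed compound slides probed with Chrdl2 protein at 4 µg/mL for 1 h at 4 C; score merges 667 nm emission intensity with signal to noise over three replicate slides.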 The conditions noted are these: small-molecule microarray binding, fluorescence 635 nm; higher = more signal.
Test [20] deals with Concanavalin-A (Canavalia ensiformis) (UniProt P02866). Put plainly: ConA small-molecule binders, primary screen, artefact control for SMM control protein annotation, biochemical, small-molecule microarray, Alexa647 label, 635 nm (AID 1127).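 Further: z combines 667 nm emission intensity with signal-to-noise across three replicate slides.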 The conditions noted are these: ConA-A647 binding fluorescence, higher = more signal.
Chain of Concanavalin-A (Canavalia ensiformis) (P02866 whole entry, looked up): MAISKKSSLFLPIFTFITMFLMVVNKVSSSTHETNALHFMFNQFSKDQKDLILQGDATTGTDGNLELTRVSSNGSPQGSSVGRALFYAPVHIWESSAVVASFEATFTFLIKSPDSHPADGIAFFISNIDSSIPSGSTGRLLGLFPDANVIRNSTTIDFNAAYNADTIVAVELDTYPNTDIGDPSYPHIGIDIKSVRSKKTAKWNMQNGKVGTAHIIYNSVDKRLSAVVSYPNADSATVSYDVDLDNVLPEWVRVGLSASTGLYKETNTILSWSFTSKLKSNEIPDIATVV

The source made the active and inactive calls.

Turning to `COC(=O)[C@@]1(Cc2ccccc2)[C@H]2c3cc(C(=O)N4CCCC4)n(Cc4ccc(OC(F)(F)F)cc4)c3C[C@H]2CN1C(=O)c1ccccc1`, the composite z-score in test [1] is 1.41; in test [3] it was -0.782; in test [4], 2.31; in test [5], 1.41; in [6], 0.583; in [7], 1.12. For the same compound, the composite z-score in [8] amounted to 1.69; in [9], 0.867; in test [10], 1.35; in test [11], 0.963; in [13], 0.772; in [14], 0.509. The composite z-score in test [15] was 0.461; in [16], 2.44; in test [17] it was 0.498; in test [18], 1.31; in [19] it was -0.488; in [20], 1.16. In test [2], this compound yielded a z-score of -1.95. In test [12], the composite Z-score is -0.56 (inactive).
On to `C[C@]12C(=O)N(CCCCCO)[C@@H]3C(=O)N(c4ccc(Cl)cc4)CC=CC31O[C@@H]1/C=C\CCCOC(=O)C12` (stereo not given in full), for which the composite z-score in [1] is -1.86; in test [3] it was -1.95; in test [4] it was -0.811; in [5], 1.22; in test [6], -0.23; in test [7] it was -0.138. For the same compound, the composite z-score in [8] is -0.125; in test [9], -0.579; in [10], -0.797; in test [11], 0.153; in test [13], -0.376; in [14], -0.14. For the same compound, the composite z-score is -0.247 in test [15]; -0.947 in test [16]; -0.615 in test [17]; -0.698 in test [18]; -1.12 in test [19]; -1.02 in test [20]. Further, in test [2], the z-score is -0.381. For the same compound, in [12], the composite Z-score is 0.312 (inactive).
On to `CCCCC=C[C@@H](NC(=O)CCc1ccccc1)c1ccccc1`, for which the composite z-score in test [1] amounted to 1.38; in [3], 0.151; in test [4], 0.504; in [5], 0.57; in test [6], 0.145; in [7], 1.11. Besides, the composite z-score was 1.11 in [8]; 1.49 in [9]; 1.19 in test [10]; 0.585 in test [11]; 0.23 in test [13]; 0.0409 in test [14]. For the same compound, the composite z-score worked out at 0.689 in test [15]; 2.37 in test [16]; 0.785 in test [17]; 1.2 in [18]; 0.0782 in [19]; 1.12 in test [20]. Besides, the z-score in [2] is -2.6. For the same compound, in test [12], the composite Z-score was 1.46 (inactive).
As for `COCCOC(=O)N1C(=O)[C@@]2(c3cc(C#Cc4ccc(OC)cc4)ccc31)[C@H](c1ccc(OCCO)cc1)N1[C@H](c3ccccc3)[C@H](c3ccccc3)OC(=O)[C@H]1[C@@H]2C(N)=O`, the composite z-score in [1] was 1.32; in test [3] it was 0.701; in test [4] it was 2.09; in [5], 0.451; in test [6], -0.0792; in [7] it was 0.296. For the same compound, the composite z-score in test [8] was 0.683; in test [9], 1.36; in [10] it was 2.23; in [11], 0.641; in test [13], 0.132; in test [14], -0.0404. For the same compound, the composite z-score in test [15] worked out at 0.573; in test [16] it was 0.441; in test [17], 0.617; in test [18], 1.35; in [19], 0.488; in test [20] it was 1.16. Moreover, in test [2], the z-score is -2.33. Also, in [12], the composite Z-score is 0.498 (inactive).
On to `COc1ccc(C(=O)Nc2ccc(CN3C(=O)[C@@]4(O[C@@H](CC(=O)N5Cc6ccccc6C[C@H]5CO)[C@H]([Si](C)(C)c5ccc(OC)cc5)[C@H]4C)c4ccccc43)cc2)cc1`, for which the composite z-score in test [1] is 1.1; in test [3] it was 0.804; in test [4], 0.0063; in [5] it was -0.613; in test [6], -0.119; in test [7], 0.0121. Further, the composite z-score in test [8] was -0.24; in test [9], 1.21; in test [10] it was 1.3; in test [11], 0.604; in test [13] it was -0.137; in test [14], -0.153. The composite z-score in test [15] was determined as 0.55; in test [16], 2.26; in test [17] it was 0.226; in test [18], 1.27; in test [19] it was 1.18; in test [20], 0.965. This compound displayed a z-score in test [2] of -3.84. The composite Z-score in test [12] is -0.086 (inactive).
`Cc1cc(C)c(C(O)C2C=CC3C(=O)N(c4ccccc4)C(=O)C3N2Nc2ccc([N+](=O)[O-])cc2)c(C)c1` (stereo not given): the composite z-score was 1.44 in test [1]; 0.38 in test [3]; 1.84 in test [4]; 0.469 in test [5]; -0.131 in test [6]; 0.0328 in [7]. The composite z-score in test [8] was 1.21; in test [9], 1.29; in test [10] it was 2.19; in test [11] it was 1.06; in test [13], 0.418; in [14], 0.149. The composite z-score in [15] was 0.643; in [16], 2.79; in test [17] it was 0.893; in test [18], 1.3; in test [19] it was -0.224; in test [20], 1.19. For the same compound, the z-score in test [2] was 0.49. Further, in [12], the composite Z-score was -0.909 (inactive).
